Bioassay records (PubChem)
Shiga inhibitor – A qHTS for Small Molecule Inhibitors of Shiga Toxin; Vero cells, Shiga toxin protein synthesis inhibition reporter; inhibition, % at 38.7 µM; hit rate 9.2% among 290,000; AID 2315, 2010; in the data active = inhibition mostly above about 28%, no sharp cut-off; inactive = mostly below about 43%; note: 0% is about no effect
Pf growth 96h – Primary qHTS for delayed death inhibitors of the malarial parasite plastid, 96 hour incubation | P. falciparum luciferase reporter growth, 96 h | Potency, µM (titrated, usually from 28.7 µM), for the others: top-dose activity change, negative = inhibition, hits mostly inhibitors | hit rate 6.9% among 320,000; note: potency is the fitted concentration of half-maximal effect; % is set by controls: 0 for no effect and ±100 for the full control effect
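Luminescence readout: decreased luciferase signal marks inhibited growth of reporter-expressing P. falciparum in infected red cells (2% hematocrit, 0.05% parasitemia final), exposed to compound two generations (96 h, 37 C, 5% CO2).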
NS1 function inh – qHTS Assay for Inhibitors of Influenza NS1 Protein Function; Potency, µM (series often up to 46.1 µM), without a hit: top-dose activity, positive = more growth; hit rate 0.4% among 270,000; AID 2326, 2010; calls by dose curve; note: potency is the fitted concentration of half-maximal effect; actives are rising curves; nearly all actives have a fitted effect of over 50% in size
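OD600 was taken as the measure of yeast growth restored by compound in an NS1-expressing S. cerevisiae strain. Cells had been washed out of glucose medium and diluted 1:100 into galactose -URA medium, pH 6.0.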
Pf growth 48h – Primary qHTS for delayed death inhibitors of the malarial parasite plastid, 48 hour incubation; P. falciparum luciferase growth in erythrocytes, 48 h; Potency, µM (highest dose often 28.7 µM), without a hit: top-dose activity change, negative = inhibition, usual class: inhibitors; hit rate 5.9% among 310,000; AID 504832, 2011; note: potency is the fitted concentration of half-maximal effect; % is set by controls: 0 for no effect and ±100 for the full control effect
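Read-out is firefly luciferase luminescence from an integrated reporter in P. falciparum, so falling signal marks reduced parasite growth. Infected erythrocytes were at 2% hematocrit and 0.1% parasitemia (final) in Albumax-supplemented RPMI 1640.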
Cycloheximide cs – Cycloheximide Counterscreen for Small Molecule Inhibitors of Shiga Toxin; max response, %; AID 2314, 2010; hit rate 12% among 300,000; cell reporter, cycloheximide protein synthesis inhibition counterscreen; in the data active = max response mostly above about 13%, no sharp cut-off; inactive = mostly below about 14%; note: read at 38.3 µM for the half of the compounds with a filed dose; 0% is about no effect
An asterisk follows results filed as active; ? = inconclusive; / = not tested or not shown. This is a sample that favours compounds with a hit; in the whole collection about 21% have one here. Unless noted, calls come from the whole dose curve; as a rule, active = well fitted inhibition curve with a large enough effect; inconclusive = small, poorly fitted or top-dose-only effect, or another doubt; inactive = no such curve, though single readings can be large or run the other way.

SMILES	Shiga inhibitor	Pf growth 96h	NS1 function inh	Pf growth 48h	Cycloheximide cs
Cc1ccc(CSc2nnc(-c3cccc(S(=O)(=O)N4CCOCC4)c3)n2C2CCCC2)cc1	-5.2	8.28µM*	4.2%	9.28µM*	5.9
Cc1ccc(NC(=O)CCSc2nnc(-c3ccco3)o2)cc1	4.2	?	-9.9%	-17.6%	0.8
O=C(Nc1cccc(C(F)(F)F)c1)c1cccc(NS(=O)(=O)c2ccc(O)c(C(=O)O)c2)c1	-8.6	-8.0%	0.0%	-4.9%	-1.9
COc1ccc(CCNS(=O)(=O)c2ccc(Cl)cc2)cc1OC	3.3	12.0%	-4.8%	-2.0%	1.1
COc1cccc(C(=O)/C=C/Nc2ccc(S(=O)(=O)Nc3ccc(C(C)=O)cc3)cc2)c1	91.1*	13.1µM*	4.8%	10.4µM*	50.9*
O=C1CC(C(=O)Nc2ccccc2)N=C(N2CCCCC2)N1 (stereo unspecified)	17.8	/	?	21.3%	6.4
O=C(NC(Cc1cnc[nH]1)C(=O)O)c1ccccc1 (stereo unspecified)	1.6	?	/	5.1%	-1.9
Cc1nn(-c2cccc(Cl)c2)nc1C(=O)Nc1cccc(C(=O)NC2CC2)c1	/	?	/	14.7µM*	/
O=c1[nH]c2ccccc2nc1/C=C/c1ccccc1	58.9*	-1.2%	-5.8%	60.5%	44.9*
O=C(CCCN1CC=C(n2c(=O)[nH]c3ccccc32)CC1)c1ccc(F)cc1	-8.7	3.29µM*	1.6%	8.28µM*	-3.2
CC(=O)NC(Cc1cc(C)ccc1C)C(=O)N1CCN(C(=O)c2ccc(Br)cc2)CC1 (stereo unspecified)	-19.3	-20.6%	5.6%	-18.5%	-5.6
Cc1csc(SCC(=O)Nc2cc(S(=O)(=O)N(C)C)ccc2C)n1	/	-6.9%	/	-12.3%	/
OCC(Cc1ccccc1)NCc1ccccc1C(F)(F)F (stereo unspecified)	-0.9	33.4%	11.4%	-6.4%	-2.2
N#Cc1ccc(NCCNCC(=O)N2N=CCC2C#N)nc1 (stereo unspecified)	61.5	/	/	/	0.5
O=C(CN(Cc1ccc(F)cc1)C(=O)CNS(=O)(=O)c1ccccc1)NCc1ccco1	-6.6	-2.9%	-3.5%	2.1%	-3.0
COc1cc(C(=O)NCC(c2cccnc2)N2CCN(C)CC2)cc(OC)c1OC (stereo unspecified)	2.5	-8.3%	-1.1%	-2.2%	-1.5
CN1/C(=C/C(=O)C2CCC2)Sc2ccccc21	138.8*	3.0%	-69.9%	152.8%	56.6*
O=C(CSc1cccc[n+]1[O-])C12CC3CC(CC(C3)C1)C2	-9.3	4.15µM*	/	0.4%	4.9
O=C(Nc1nccs1)c1cccc(S(=O)(=O)N2CCCCC2)c1	-18.3	14.7µM*	-8.4%	-3.2%	5.1
O=C(Cc1ccccc1)NC1c2ccccc2-c2ccccc21	-1.9	?	0.6%	14.1%	-2.6
Cc1ccc([N+](=O)[O-])c(NC2OC(CO)C(O)C2O)c1 (stereo unspecified)	34.0	5.22µM*	/	-18.1%	-4.1
O=C(CN(Cc1ccc2c(c1)OCO2)C(=O)CNS(=O)(=O)c1ccccc1)NCc1ccco1	-6.7	2.33µM*	-2.0%	20.1%	-0.8
CC(C)(C)C(=O)NC(=S)Nc1ccc(C(F)(F)F)cc1	61.4*	-4.0%	-0.6%	13.6%	43.2*
CC1(c2ccc3ccccc3c2)NC(=O)N(CC(=O)N2CCN(c3ccccc3O)CC2)C1=O (stereo unspecified)	-23.6	?	19.7%	?	-2.8
O=[N+]([O-])c1ccc2c(c1)nc1n2CCN(CC2CCCO2)C1 (stereo unspecified)	24.3	23.2%	3.5%	40.8%	28.2*
SMILES	Shiga inhibitor	Pf growth 96h	NS1 function inh	Pf growth 48h	Cycloheximide cs
CCCc1cc(=O)oc2cc(OCC(=O)N3CCN(Cc4ccc5c(c4)OCO5)CC3)ccc12	-2.0	11.7µM*	-32.6%	?	-1.8
Cc1oc(-c2ccc(-c3ccccc3)cc2)nc1CN(C)C1CCOC1 (stereo unspecified)	75.0*	?	2.3%	144.8%	60.1*
Cc1ccc(Cl)cc1NC1=C/C(=N\S(=O)(=O)c2cccs2)c2ccccc2C1=O	-9.9	0.147µM*	-51.3%	/	-0.5
O=C(c1cccc(S(=O)(=O)N2CCc3ccccc32)c1)N1CCN(c2ccccn2)CC1	-10.3	?	/	-4.9%	5.8
CC(C)N1C(=O)CCC1C(=O)NCc1cccs1 (stereo unspecified)	72.5	-5.4%	/	23.8%	43.5*
CC(=O)Nc1nc2ccccc2n1Cc1ccccc1Cl	-3.1	?	-3.6%	3.29µM*	-0.5
Clc1cccc(CN2C3=NCCCN3c3ccccc32)c1	0.8	?	-1.4%	-17.0%	-3.0
N#Cc1cnn2c(-c3ccc(Cl)cc3Cl)ccnc12	-13.6	-26.6%	-2.2%	?	-5.8
O=C(CC1SC(N2CCCC2)=NC1=O)Nc1ccc(C(=O)N2CCN(c3cccc(Cl)c3)CC2)cc1 (stereo unspecified)	/	?	/	8.28µM*	/
CC(C)Cn1c(N)c(C(=O)COC(=O)c2cnc(Cl)c(Cl)c2)c(=O)n(C)c1=O	-11.3	20.2%	/	3.9%	-0.4
CN1CCc2nc(SCC(=O)Nc3cccc(F)c3)c(C#N)c(-c3cccs3)c2C1	52.8*	10.4µM*	26.4%	13.1µM*	36.7
O=C(CN1C(=O)S/C(=C\C=C\c2ccccc2)C1=O)NC1CCS(=O)(=O)C1 (stereo unspecified)	46.2*	99.4%	0.6%	127.5%	48.2*
O=C(CCc1nnc(CCCCc2ccccc2)o1)NCCc1cccnc1	5.2	?	0.4%	-11.7%	-0.3
COc1c(C)cc(C(=O)C2CCCN(C(=O)c3ccc4cc[nH]c4c3)C2)cc1C (stereo unspecified)	-4.9	?	-2.7%	?	-2.6
O=C1CC(c2ccco2)CC(O)=C1C=NCCO (stereo unspecified)	-46.6	-7.0%	-12.3%	73.7%	-3.9
O=C(OCC(=O)N1CCc2ccccc21)c1ccccc1F	112.6*	-8.9%	-23.1%	120.9%	45.3*
N#Cc1cccc(-n2c(-c3ccccc3)nnc2-c2ccccc2)c1C#N	24.3	/	26.0%	5.22µM*	19.0*
COc1ccc(C(CCNCc2ccc(F)cc2)c2ccc(F)cc2)cc1 (stereo unspecified)	-25.5	?	-17.7%	4.65µM*	-8.5
NC(=O)C1CCN(C(=O)Cc2ccc(-c3ccccc3)cc2)CC1	19.1	-4.1%	21.7%	-15.2%	52.7
CC(=O)c1c(OC(=O)c2ccccc2)ccnc1C(F)(F)F	/	-5.6%	/	-20.3%	/
COC(=O)C1=C(c2ccc(F)cc2OCc2ccccc2)C[C@@H]2CC[C@H]1N2C(=O)NCCN1CCOCC1	/	?	/	11.7µM*	/
O=C(NCc1ccccc1C(F)(F)F)C1CC(c2ccc(C(F)(F)F)cc2)=NO1 (stereo unspecified)	0.5	64.4%	-2.8%	?	-2.5
O=C(NCCc1ccccn1)C(F)(F)C(F)(F)C(F)(F)C(F)(F)C(F)(F)C(F)(F)C(F)(F)C(F)F	19.8	?	17.6%	?	6.9
CSc1ncccc1C(=O)N1CCCC(C(=O)c2cc(F)ccc2F)C1 (stereo unspecified)	-5.1	9.28µM*	2.9%	-11.0%	-1.9
O=C(O)C1CCCN(S(=O)(=O)Cc2ccccc2)C1 (stereo unspecified)	4.7	2.33µM*	2.7%	38.0%	-1.3
COc1ccccc1OCCNC(=O)c1ccc2c(c1)CCC2	64.5*	63.9%	-21.8%	88.2%	23.6*
